# D2 PAM-1: D2 dopamine receptor (human) potentiation | AID 485347 | HEK293 T-REx D2, calcium flux, EC20 dopamine potentiation | potentiation, % at 10 µM | actives 0.34% (n = 340,000) | P14416;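 active = potentiation over 3 SD above the plate norm, cut at about 30% in these data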; also: 0% is about no effect
# Target sequence (P14416 whole entry, looked up): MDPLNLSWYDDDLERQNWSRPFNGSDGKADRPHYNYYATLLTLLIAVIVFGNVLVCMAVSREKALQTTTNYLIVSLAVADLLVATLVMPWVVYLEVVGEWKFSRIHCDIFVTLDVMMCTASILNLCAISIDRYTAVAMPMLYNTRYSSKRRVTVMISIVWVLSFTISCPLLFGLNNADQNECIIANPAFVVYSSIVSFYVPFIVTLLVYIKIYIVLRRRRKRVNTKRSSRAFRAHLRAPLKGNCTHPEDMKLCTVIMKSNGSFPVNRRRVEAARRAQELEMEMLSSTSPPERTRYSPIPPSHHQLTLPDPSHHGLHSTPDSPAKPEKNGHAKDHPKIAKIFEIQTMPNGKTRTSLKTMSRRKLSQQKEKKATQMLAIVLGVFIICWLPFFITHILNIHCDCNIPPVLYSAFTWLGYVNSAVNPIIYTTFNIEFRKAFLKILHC
#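 Tetracycline-induced HEK293 T-REx cells force-coupled to calcium signalling expressed D2; compounds were pin-added after a 10 s baseline, read kinetically 180 s, then an EC20 dopamine challenge followed with a further 180 s calcium read.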
# D2 antag: antagonists of human D2 dopamine receptor | P14416 | HEK293 TREx D2 cells, calcium flux, dopamine EC80 | inhibition, % at 10 µM | actives 2% (n = 340,000); in the data active = inhibition above about 30%; inactive = below that, where a call was filed; also: 0% is about no effect
#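 Tetracycline-induced HEK293 T-REx cells expressing D2 force-coupled to calcium signalling were dye-loaded, exposed to compound for 180 s, then challenged with an EC80 of dopamine; calcium flux was followed kinetically for a further 180 s.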
# D2 PAM-2: human D2 receptor positive allosteric modulation. DiscoveRx D2 beta-arrestin cells, luminescence, 90 min; 100% = 57 uM dopamine signal. potentiation, % (no concentration beside the values). actives 0.23% (n = 360,000). AID 624464; in the data active = potentiation above about 50%
#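 PathHunter beta-arrestin assay in DiscoveRx D2 cells. Compounds were added with an EC20 of dopamine (50 nM final) for 90 min at 37 deg C. Luminescence was read 1 h after detection reagent, with 57 uM dopamine as the EC100 control.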
# D2 ag-1: D2 dopamine receptor (human) agonism. activation, % at 2 µM. P14416. AID 485358. HEK293 T-REx D2 cells, calcium flux agonist mode. actives 0.53% (n = 340,000);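 active = activation over 3 SD above normal in the single-dose calcium agonist read, cut at about 30% in these data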; also: 0% is about no effect
#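 Tetracycline-induced HEK293 T-REx cells with force-coupled D2 receptor, plated overnight at 30 C, loaded with no-wash calcium dye. After a 10 s baseline, compound was pin-added and calcium flux read kinetically for 180 s; calcium rises flagged agonists.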
# D2 ag-2: activates the human D2 dopamine receptor; actives 0.084% (n = 360,000); DiscoveRx PathHunter D2 beta-arrestin, luminescence, 90 min; 100% = 57 uM dopamine signal; P14416; activation, % (test concentration not listed); in the data active = activation above about 40%
#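 Agonist mode: compounds alone added to overnight-plated D2 PathHunter cells for 90 min at 37 C, with 57 uM final dopamine (EC100) defining full response. Beta-arrestin recruitment detected by chemiluminescent reagent, read after 1 h at ambient temperature.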
# Starred values were filed as active, the others as inactive; ? = inconclusive; · = no result given; ! = a repeat was not active. Only some compounds are listed: those with a hit (about 2.4% of all), similar ones and a draw of the others.
SMILES,D2 PAM-1,D2 antag,D2 PAM-2,D2 ag-1,D2 ag-2
CC1=C(c2ccc(C)cc2)S(=O)(=O)NC1=NCc1cccc(F)c1,-4.6,·,·,-1.5,·
Cc1cccc(CSc2nc3c(sc4ccccc43)c(=O)n2CCC(=O)NC(C)C)c1,-1.9,·,·,-2.5,·
CC1(C)CC(=O)C(CO)=C(c2cccc3ccccc23)C1=O,-7.5,0.8,-2.1,-0.2,-3.7
CC1(C(=O)NCCC(F)(F)F)Cc2c(-c3cccc(C(N)=O)c3)ccnc2O1 (stereo unspecified),·,·,-16.1,·,9.1
CC(C)(C)OC(=O)NCCCCCNC(=O)c1[nH]cnc1C(=O)NC1CCN(C(=O)OC(C)(C)C)CC1,21.1,-0.8,5.4,0.0,5.5
COc1cc(OC)cc(C(=O)NC(C(=O)NCc2ccccn2)C(C)C)c1 (stereo unspecified),6.9,-4.4,-8.4,1.1,-3.3
CCOC(=O)c1c(NC(=O)Cc2coc3cc(C)cc(C)c23)sc2c1CCC2,4.0,·,·,-1.1,·
COC(=O)CNC(=O)c1cccs1,-7.6,65.9*,4.9,0.5,-2.3
CC1=C(C(=O)OCC2CCCCC2)C(c2ccc(Cl)cc2Cl)CC(=O)N1 (stereo unspecified),-0.2,·,·,-0.1,·
CCNC(=O)C1(C)CCN(C(=O)c2cccs2)C1 (stereo unspecified),·,·,-1.8,·,-4.7
COCCCNc1ccn2nc(-c3ccc(Cl)cc3)cc2n1,·,·,6.7,·,11.8
N#Cc1ccccc1S(=O)(=O)N1CCCC(c2nc3c(nnn3Cc3cccc(Cl)c3)c(=O)[nH]2)C1 (stereo unspecified),2.6,·,·,-0.3,·
Nc1ccc2oc(CCc3ccccc3)nc2c1,2.4,37.9*,?,-0.2,-0.9
COc1ccc(S(=O)(=O)N(C)C[C@H]2Oc3c(cccc3N(C)C)C(=O)N([C@H](C)CO)C[C@@H]2C)cc1,·,·,-4.7,·,2.3
COc1ccccc1NC(=O)Cn1c(O)c(N=NC(=O)c2ccccc2O)c2ccccc21,-4.3,55.1*,9.1,3.5,?
CN(C)CCCNc1cc(N2CCN(C3CCCCC3)CC2)c2noc3c2c1C(=O)c1ccccc1-3,-2.7,·,·,0.1,·
Cc1ccc(C(=O)N/N=C\c2ccccc2[N+](=O)[O-])cn1,·,-4.5,-8.5,-0.9,-6.3
CC(C)Oc1ccc(CCC(=O)N/N=C/c2ccc3c(c2)OCO3)cc1,-2.0,-10.7,-3.2,0.5,2.2
CN(CC(=O)Nc1ccc(C#N)cc1)Cc1ccc(Cl)c(Cl)c1,-6.8,-18.2,-7.3,-0.4,-0.8
CC1CN(C(=O)CCC(=O)N2CCN(c3ccccn3)CC2)c2ccccc2O1 (stereo unspecified),-7.5,-21.7,-3.2,-0.5,-2.6
COc1ccc(S(=O)(=O)N(C)C)cc1NC(=O)CSC(C)C(=O)Nc1cc(C)on1 (stereo unspecified),-27.2,72.4*,-15.3,0.4,-1.7
CCNCCC(=O)N1c2ccccc2Sc2ccc(C(F)(F)F)cc21,-24.0,72.6*,-17.2,9.2,-7.0
CC1CCN(C(=O)c2cc(-c3ccc4c(c3)OCO4)on2)CC1,36.2*,-15.8,-5.0,-1.6,-0.4
NC(=O)CC(NC(=O)Cc1ccc(Br)cc1)c1ccc(NC2CCN(Cc3ccccc3)CC2)c([N+](=O)[O-])c1 (stereo unspecified),-2.2,-4.6,-43.8,-0.9,-1.7
O=C(O)c1ccc(-c2ccc(/C=N/Nc3ccc([N+](=O)[O-])cc3)o2)cc1,-3.7,8.0,-4.7,53.8*,-5.5
SMILES,D2 PAM-1,D2 antag,D2 PAM-2,D2 ag-1,D2 ag-2
C=CCn1c(SCC(=O)Nc2ncc(Cc3ccc(Br)cc3)s2)nnc1-c1ccncc1,32.4*,16.3,-8.1,0.4,4.1
COc1cc(CCC(=O)OCC(=O)Nc2ccc(C(N)=O)cc2)cc(OC)c1OC,2.7,38.6*,6.7,0.1,6.3
Cc1cc(NC(=O)c2cc(-c3cccs3)nc3ccccc23)no1,-0.2,37.3*,-1.6,0.1,7.0
COc1ccc(CCNC(=O)c2n[nH]c3ccccc23)cc1,-10.2,41.8*,1.3,4.3,1.9
CCOc1cc(CNCCc2ccc(S(N)(=O)=O)cc2)ccc1OCc1ccccc1,41.4*,4.0,-9.7,-0.1,-3.1
CCc1nnc(NC(=O)c2ccc(S(=O)(=O)N3CCCC3)cc2)s1,-0.6,-24.4,-5.6,0.4,-1.6
CC(CN1CCC(O)CC1)c1ccccc1 (stereo unspecified),6.2,-1.2,-9.6,-0.1,-0.8
COc1ccc(NC2c3ccccc3C(=O)N2c2ccccn2)cc1 (stereo unspecified),-4.3,41.1*,2.4,-1.3,-2.2
COC(=O)c1sccc1NC(=O)Cc1ccc(Br)cc1,-5.9,42.4*,-8.2,-1.1,2.0
COc1ccc(NC(=O)c2c3c(nc4ccccc24)CCC3)cc1S(=O)(=O)N1CCOCC1,-14.6,5.3,13.0,33.4*,-3.6
CCCCNS(=O)(=O)c1ccc(NC(=O)Cc2ccc(OC)cc2)cc1,-7.2,-3.7,-4.9,0.1,1.6
FC(F)Oc1ccc(N=C2SCC3CCCCN23)cc1 (stereo unspecified),36.4*,7.3,-2.9,-1.8,7.4
CCCC(=O)Nc1ccc(N2CCCCC2)cc1,-9.3,6.0,-2.9,-0.8,-3.1
CCCCC(=O)OCc1nc2ccccc2s1,42.4*,-9.3,-23.3,-0.2,-11.0
Cc1ccc(C)c(NC(=O)Cn2cnc3nc4c(cc3c2=O)CCCC4)c1,-12.1,·,·,-0.7,·
COc1ccccc1C1SCCN1S(=O)(=O)c1ccccc1 (stereo unspecified),·,·,-7.2,·,-0.5
Cc1ccc(-c2csc(NC(=O)C[n+]3cc(-c4ccc(C)cc4)n4c3CCC4)n2)cc1,-15.0,-18.8,-11.7,-0.8,0.5
Cc1ccsc1/C=N\NC(=O)CCc1c(C)n[nH]c1C,-1.4,-7.7,1.6,-0.8,-5.8
Cc1ccc(C(=O)CCC(=O)CCC(=O)O)cc1,·,·,-1.5,·,-0.6
COc1cccc2cc(C(=O)CC3(O)C(=O)N(Cc4ccccc4)c4ccccc43)c(=O)oc12 (stereo unspecified),40.1*,5.0,-1.0,0.1,-2.2
COc1cccc(CNC(=O)c2ccc3c(c2)nc2n3CCC(C)C2)c1OC (stereo unspecified),9.5,·,·,0.1,·
CN1CCN(c2ccccc2NC(=O)COc2ccc(Cl)cc2)CC1,-5.5,30.3*,-31.2,0.1,-1.4
COc1cc(NC(=O)COc2ccc(Cl)cc2)ccc1-c1cc2ccccc2oc1=O,12.3,-3.2,10.5,-1.2,0.3
Clc1cccc(N2CCN(c3c4c(nc5nncn35)CCC4)CC2)c1,14.9,·,·,1.5,·
COc1ccc(Cc2noc(-c3ccccc3)n2)cc1OC,0.5,33.2*,-1.7,2.1,0.3
CCc1ccc(CCC(=O)Nc2ccc(Cl)cc2)o1,-11.7,41.5*,-5.0,-1.0,1.1
Cc1ccc(CSc2nc(=O)c3c(C)cc(C)nc3n2C2CC2)cc1,0.3,·,·,-5.0,·
Cc1cc(C)c(-c2csc(NC(=O)C3=COCCO3)n2)cc1C,2.9,31.8*,-18.0,-0.9,-1.5
Cc1cc(C)cc(NC(=O)CCCn2nc(C)c3c(C)n(-c4ccccc4)nc3c2=O)c1,33.2*!,-19.0,-11.3,1.1,-5.5

# Bioassay records as filed in PubChem BioAssay.
